This is an account of results in PubChem BioAssay (NCI).

Each structure is given as a SMILES string. About 79,000 compounds went through this panel and 15% of them were active in at least one assay; those are over-represented in the sample as a whole. Values without a mark were called inactive. Activity calls are given as the source filed them. Cut-off read from the data, not from the text of the source: active = growth inhibition above about 70%; inactive = the rest.

The nature of experiment [1]: NCI Yeast Anticancer Drug Screen. Data for the rad50 strain (AID 155).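 Note: 0% = growth of vehicle-only cultures of the same strain.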 The conditions noted are these: S. cerevisiae rad50 strain growth inhibition; at 50.0 µM; active compounds read high. The gist of the method:
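Yeast carrying a defined DNA repair defect were exposed to test compounds, and growth was compared with vehicle-treated controls to give percent inhibition.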

Experiment [2] can be described thus: NCI Yeast Anticancer Drug Screen. Data for the mec2-1 strain (AID 157). To be noted: S. cerevisiae mec2-1 strain, at 50.0 µM, active compounds read high. The gist of the method:
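Cells of the genetically defined mec2-1 yeast strain are incubated with test compound. Inhibition of growth is calculated against vehicle-treated controls.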

A short description of experiment [3]: NCI Yeast Anticancer Drug Screen. Data for the sgs1 mgt1 strain (AID 161).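 Note: 0% = growth of cultures given vehicle only.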 To be noted: S. cerevisiae sgs1 mgt1 strain, at 50.0 µM, active compounds read high. The gist of the method: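 Read-out: growth inhibition vs vehicle controls. Cells: mutant yeast strain deficient in DNA damage repair.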
A short description of experiment [4]: NCI Yeast Anticancer Drug Screen. Data for the cln2 rad14 strain (AID 165).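 Note: 0% = growth equal to vehicle treated cultures.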 To be noted: S. cerevisiae cln2 rad14 strain, at 50.0 µM, active compounds read high. The gist of the method:
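The screen exposed genetically defined yeast (cln2 rad14) to test compounds and scored growth inhibition relative to vehicle-treated controls.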

The nature of experiment [5]: NCI Yeast Anticancer Drug Screen. Data for the bub3 strain (AID 167). To be noted: S. cerevisiae bub3 mutant strain, at 50.0 µM, active compounds read high. The gist of the method: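 Compounds were applied to a genetically altered yeast strain carrying a cell-cycle control defect. Growth inhibition was scored against vehicle-treated controls.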
Experiment [6] in a line: NCI Yeast Anticancer Drug Screen. Data for the mlh1 rad18 strain (AID 175). To be noted: S. cerevisiae mlh1 rad18 strain growth inhibition; at 50.0 µM; active compounds read high. The gist of the method: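 Compound-treated yeast growth, normalised to vehicle controls. Strain bears defined DNA repair mutations.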

`O=NNc1ccc(Sc2ccccc2)cn1`: the growth inhibition in experiment [1] is 6.8%; in experiment [2], -9.2%; in experiment [3], -3.75%; in experiment [4], -8.55%; in experiment [5] it was -31.6%; in experiment [6] it was 10.6%.
Consider `O=C(O)CCC(=O)NNC(=O)CCC(=O)O`, for which the growth inhibition in experiment [1] was 16.2%; in experiment [2] it was -2.45%; in experiment [3], 4.15%; in experiment [4], -8.45%; in experiment [5], 14.3%; in experiment [6] it was -22.4%.
Regarding `CC(=O)CC(C)(C)NC(=S)Nc1ccc(C)cc1`, the growth inhibition in experiment [1] was 22.6%; in experiment [2], 46.1%; in experiment [3] it was 15.3%; in experiment [4], -10.7%; in experiment [5], 99.2% (active); in experiment [6] it was 42.3%.
As to `Cc1sc2nc3n(c(=O)c2c1C)N=C(c1ccc(Cl)cc1)CS3`, the growth inhibition is 6.6% in experiment [1]; -11.2% in experiment [2]; -6.65% in experiment [3]; 9.2% in experiment [4]; -0.8% in experiment [5]; -16.2% in experiment [6].
As to `C=C1C(=O)C23CC1C[C@H](OC(C)=O)C2C1(C)C(OC(C)=O)C[C@H](O)C(C)(C)[C@H]1C(O)[C@@H]3OC(C)=O` (stereo not given in full), the growth inhibition in experiment [1] was 9.8%; in experiment [2] it was -3.85%; in experiment [3], 3.25%; in experiment [4] it was -2.95%; in experiment [5] it was 24.1%; in experiment [6] it was 20.3%.
Take `CC(=O)NNc1nc(C)c(C(=O)NNC(=O)C(=O)Nc2c(C)cccc2C(C)(C)C)s1`: the growth inhibition in experiment [1] was 26.6%; in experiment [2] it was 20.2%; in experiment [3] it was 13.2%; in experiment [4], 32.5%; in experiment [5], 24.9%; in experiment [6] it was 20.9%.
With `O=C(Nc1ccc(Cl)cc1)Nc1ccc(Cl)nn1`, the growth inhibition in experiment [1] is -29.2%; in experiment [2] it was 7.85%; in experiment [3], -10.1%; in experiment [4], -39.8%; in experiment [5], -6.8%; in experiment [6], -1.85%.
Turning to `O=C(Nc1nc(C23CC4CC(CC(C4)C2)C3)cs1)c1c(O)c2ccccc2[nH]c1=O`, the growth inhibition in experiment [1] was -29.2%; in experiment [2], -23.9%; in experiment [3], -8.75%; in experiment [4] it was 8.95%; in experiment [5], -6.45%; in experiment [6], -22.5%.
As for `N#C/C(=C\c1c(S(=O)(=O)O)sc2ccccc12)C(N)=O` (tested in a mixture with another compound), the growth inhibition in experiment [1] is 30.3%; in experiment [2] it was 10.1%; in experiment [3], 17.1%; in experiment [4] it was 25.3%; in experiment [5], -0.9%; in experiment [6], 21.8%.
Consider `COC(=O)/C(=N\N)C(C(=O)C(=O)Nc1cc(Cl)ccc1Cl)c1nc2ccc([N+](=O)[O-])cc2[nH]c1=O` (stereo not given), for which the growth inhibition in experiment [1] was 13.1%; in experiment [2], 6.6%; in experiment [3] it was -6.15%; in experiment [4] it was -20.2%; in experiment [5], 25.9%; in experiment [6], 12.7%.
On to `CCCCCCCCOC(=O)Nc1ccc(S(=O)(=O)CC)cc1`, for which the growth inhibition in experiment [1] was -3.3%; in experiment [2] it was -7.2%; in experiment [3], -23.3%; in experiment [4], -31.9%; in experiment [5], -2.15%; in experiment [6], -22.2%.
Turning to `O=c1[nH]c2ccccc2c(=O)n1CCCN1CCN(c2cccc(Cl)c2)CC1`, the growth inhibition was 22% in experiment [1]; 12.4% in experiment [2]; 33.8% in experiment [3]; -23.4% in experiment [4]; 15.8% in experiment [5]; 14.8% in experiment [6].
Turning to `N#Cc1ccccc1NC(=O)C(=O)C(C(=O)c1ccccc1F)C1OC(=O)c2ccccc21` (stereo not given), the growth inhibition is -1.1% in experiment [1]; -10.8% in experiment [2]; -5.25% in experiment [3]; -5.5% in experiment [4]; -16.2% in experiment [5]; -2.4% in experiment [6].
For the compound `COc1ccc(N=Cc2cc(Cl)cc(Cl)c2OC(=O)c2ccccc2)cc1`, the growth inhibition is -10.6% in experiment [1]; -31.1% in experiment [2]; 8.55% in experiment [3]; 0.65% in experiment [4]; -13.6% in experiment [5]; -19.2% in experiment [6].
As to `CC1(O)OC(=O)c2ccc3ccccc3c21` (stereo not given), the growth inhibition in experiment [1] was -11.4%; in experiment [2] it was -19.9%; in experiment [3], -9.35%; in experiment [4], 14.9%; in experiment [5] it was -20.8%; in experiment [6] it was 11%.
Turning to `Cn1c[n+](-c2ccccc2)c([S-])n1`, the growth inhibition is -0.05% in experiment [1]; 5.05% in experiment [2]; 5.15% in experiment [3]; -22.5% in experiment [4]; -24.9% in experiment [5]; -7.4% in experiment [6].
Consider `CCC(c1ccc(N(C)C)cc1)c1ccc(N(C)C)cc1`, for which the growth inhibition is 3.8% in experiment [1]; -48.9% in experiment [2]; 1.6% in experiment [3]; 8.35% in experiment [4]; 0.05% in experiment [5]; 4.2% in experiment [6].
For the compound `N#CC(C(=O)O)C1(C(C#N)C(=O)O)CCN(Cc2ccccc2)CC1` (stereo not given), the growth inhibition in experiment [1] is -9.9%; in experiment [2] it was -5.1%; in experiment [3], 40.5%; in experiment [4] it was -21.9%; in experiment [5] it was -2.15%; in experiment [6] it was -10.1%.
For `CCCOC(=O)c1ccccc1C=O`, the growth inhibition in experiment [1] is -12.1%; in experiment [2] it was -3.5%; in experiment [3] it was -18.6%; in experiment [4] it was -49.9%; in experiment [5], -10.3%; in experiment [6] it was 23.4%.
Take `CC(C)=CCC/C(C)=C/CN`: the growth inhibition in experiment [1] is 9.25%; in experiment [2], -2.6%; in experiment [3], 20.4%; in experiment [4], -17.6%; in experiment [5], 9%; in experiment [6], 6.15%.
